Our source for the Percent Effect values is ChEMBL document CHEMBL3988442, “University of Dundee, Small-Polar-MMV Screening Library” (2021).

For part of these data: Measured potencies and affinities stand elsewhere.

Common to all, as to set-up: scale not given: direction of the effect not stated beside the values
Test [1] deals with Protein translocase subunit SecA (Escherichia coli (strain K12)) (UniProt P10408). In words: Assay to Identify E. coli SecA ATPase Inhibitors. Format: functional. The settings on record: 30 µM.
Test [2] has as its target T1, Ubiquitin-activating enzyme e1, putative (Leishmania donovani (strain BPK282A1)) (UniProt E9BSI1).
T1 sequence (whole entry): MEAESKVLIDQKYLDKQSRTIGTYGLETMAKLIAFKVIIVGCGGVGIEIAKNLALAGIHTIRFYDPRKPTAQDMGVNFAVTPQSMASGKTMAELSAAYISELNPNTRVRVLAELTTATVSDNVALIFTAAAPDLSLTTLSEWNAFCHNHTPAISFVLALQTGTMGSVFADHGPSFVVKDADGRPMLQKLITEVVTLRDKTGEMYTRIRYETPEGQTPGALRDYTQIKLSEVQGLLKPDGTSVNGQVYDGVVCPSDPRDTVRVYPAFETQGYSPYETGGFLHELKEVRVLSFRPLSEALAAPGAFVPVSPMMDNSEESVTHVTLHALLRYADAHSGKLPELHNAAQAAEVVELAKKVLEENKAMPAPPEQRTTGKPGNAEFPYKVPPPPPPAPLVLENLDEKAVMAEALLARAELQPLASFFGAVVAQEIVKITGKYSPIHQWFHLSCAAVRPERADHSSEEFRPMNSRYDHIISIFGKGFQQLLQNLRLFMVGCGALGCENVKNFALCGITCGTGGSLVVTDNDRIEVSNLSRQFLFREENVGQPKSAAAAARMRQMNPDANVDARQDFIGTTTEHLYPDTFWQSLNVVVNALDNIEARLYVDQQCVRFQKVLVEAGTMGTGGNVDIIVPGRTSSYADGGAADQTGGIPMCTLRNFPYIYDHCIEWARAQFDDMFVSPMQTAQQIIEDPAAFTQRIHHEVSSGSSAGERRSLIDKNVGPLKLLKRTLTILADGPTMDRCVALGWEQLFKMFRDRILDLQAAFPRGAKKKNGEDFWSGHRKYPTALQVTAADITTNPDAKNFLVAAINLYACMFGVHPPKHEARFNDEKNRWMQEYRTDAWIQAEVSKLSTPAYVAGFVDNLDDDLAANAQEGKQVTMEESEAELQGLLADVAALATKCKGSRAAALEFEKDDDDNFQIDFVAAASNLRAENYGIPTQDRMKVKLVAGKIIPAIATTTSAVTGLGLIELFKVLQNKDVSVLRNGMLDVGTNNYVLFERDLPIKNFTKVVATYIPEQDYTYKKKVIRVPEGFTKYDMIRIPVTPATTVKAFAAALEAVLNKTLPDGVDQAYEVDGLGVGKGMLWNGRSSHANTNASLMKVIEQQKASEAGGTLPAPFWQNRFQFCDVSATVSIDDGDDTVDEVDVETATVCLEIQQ
In words: Leishmania donovani Ubiquitin Activating Enzyme (LdE1). It is filed as functional. Conditions: 30 µM.

Test [3] has as its target Sialic acid-binding Ig-like lectin 9 (Homo sapiens) (UniProt Q9Y336). In words: Hs-Siglec9 ALPHAscreen SOP 20170721. The settings on record: 10 µM. In general terms: Alpha assays give light when donor and acceptor beads are brought close together.
Another test relates to Trypanosoma cruzi. Put plainly: Trypanosoma cruzi phosphomannomutase and mannose-1-phosphate guanylyltransferase assay. The settings on record: 10 µM. It is filed as functional.
Test [4] deals with T2, Arginase-2, mitochondrial (Homo sapiens) (UniProt P78540).
T2 sequence (whole entry): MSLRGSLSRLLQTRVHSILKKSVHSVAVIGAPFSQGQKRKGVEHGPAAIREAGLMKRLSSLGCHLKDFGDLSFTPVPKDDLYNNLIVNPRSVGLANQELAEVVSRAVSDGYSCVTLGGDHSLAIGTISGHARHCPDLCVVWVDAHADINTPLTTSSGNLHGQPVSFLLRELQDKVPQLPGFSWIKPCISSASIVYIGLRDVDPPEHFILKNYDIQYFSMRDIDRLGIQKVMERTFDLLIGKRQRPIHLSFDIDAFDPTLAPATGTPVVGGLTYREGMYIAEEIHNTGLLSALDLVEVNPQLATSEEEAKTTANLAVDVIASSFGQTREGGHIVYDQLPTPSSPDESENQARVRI
Put plainly: in vitro enzyme assay to detect the production of urea directly proportional to the activity of Arginase II. Note: in the data most compounds retested in dose-response had high values. It is filed as functional. The settings on record: 33.3 µM.

The target in test [5] is T3, Proteasome subunit beta (Trypanosoma cruzi) (UniProt O96673).
T3 sequence (whole entry): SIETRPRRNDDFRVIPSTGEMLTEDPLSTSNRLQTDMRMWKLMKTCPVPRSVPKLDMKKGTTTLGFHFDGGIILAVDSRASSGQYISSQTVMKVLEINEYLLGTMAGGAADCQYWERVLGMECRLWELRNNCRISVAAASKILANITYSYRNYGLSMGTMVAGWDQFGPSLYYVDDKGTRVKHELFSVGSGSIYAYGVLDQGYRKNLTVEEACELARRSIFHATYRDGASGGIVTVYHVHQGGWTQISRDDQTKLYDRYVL
Put plainly: Trypanosoma cruzi proteasome chymotrypsin-like activity (TcProtChymo) assay. Note: in the data most compounds retested in dose-response had high values. It is filed as functional. Conditions: 9.37 µM.

Another test is filed under the species Homo sapiens. Put plainly: To identify inhibition of the IFN signalling (Jak-Stat) pathway via expression of an eGFP reporter gene under the control of an IFN-stimulated response element (ISRE) containing MxA promoter. It is filed as functional. Conditions: 30 µM.
The target of test [6] is T4, Tyrosyl-tRNA synthetase, putative (Trypanosoma cruzi (strain CL Brener)) (UniProt Q4DSP6).
T4 sequence (whole entry): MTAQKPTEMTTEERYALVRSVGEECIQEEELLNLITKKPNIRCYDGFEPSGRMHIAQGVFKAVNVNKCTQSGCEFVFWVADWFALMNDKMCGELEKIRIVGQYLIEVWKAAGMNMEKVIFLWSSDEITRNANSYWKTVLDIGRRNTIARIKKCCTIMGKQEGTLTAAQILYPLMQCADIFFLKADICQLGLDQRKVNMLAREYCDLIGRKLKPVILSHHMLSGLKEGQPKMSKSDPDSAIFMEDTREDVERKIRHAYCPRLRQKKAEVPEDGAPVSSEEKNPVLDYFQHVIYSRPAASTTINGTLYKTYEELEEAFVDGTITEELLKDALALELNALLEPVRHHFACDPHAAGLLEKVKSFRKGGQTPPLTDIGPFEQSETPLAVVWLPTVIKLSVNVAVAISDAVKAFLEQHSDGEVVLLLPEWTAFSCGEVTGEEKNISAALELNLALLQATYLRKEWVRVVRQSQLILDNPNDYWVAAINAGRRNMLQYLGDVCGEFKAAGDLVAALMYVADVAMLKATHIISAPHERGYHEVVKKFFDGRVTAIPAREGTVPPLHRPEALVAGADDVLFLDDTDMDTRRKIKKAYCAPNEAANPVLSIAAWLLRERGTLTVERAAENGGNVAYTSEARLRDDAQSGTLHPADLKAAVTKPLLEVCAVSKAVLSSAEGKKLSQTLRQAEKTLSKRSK
Put plainly: Trypanosoma cruzi tyrosyl tRNA synthetase (TcYRS) _High Tyrosine SOP. Note: in the data most compounds retested in dose-response had high values. It is filed as functional. Conditions: 30 µM.

For test [7], the target named is T4, Tyrosyl-tRNA synthetase, putative (Trypanosoma cruzi (strain CL Brener)). In words: Trypanosoma cruzi tyrosyl tRNA synthetase (TcYRS) SOP. Format: functional. Conditions: 30 µM.
The target of test [8] is Chromo domain-containing protein 1 (Saccharomyces cerevisiae (strain ATCC 204508 / S288c) (Baker's yeast)) (UniProt P32657). Put plainly: ScCHD-1 Enzyme Inhibition Assay. Note: in the data most compounds retested in dose-response had high values. It is filed as functional. The settings on record: 30 µM.
Chain of Chromo domain-containing protein 1 (Saccharomyces cerevisiae (strain ATCC 204508 / S288c) (Baker's yeast)) (P32657 whole entry, the tested form may be a part): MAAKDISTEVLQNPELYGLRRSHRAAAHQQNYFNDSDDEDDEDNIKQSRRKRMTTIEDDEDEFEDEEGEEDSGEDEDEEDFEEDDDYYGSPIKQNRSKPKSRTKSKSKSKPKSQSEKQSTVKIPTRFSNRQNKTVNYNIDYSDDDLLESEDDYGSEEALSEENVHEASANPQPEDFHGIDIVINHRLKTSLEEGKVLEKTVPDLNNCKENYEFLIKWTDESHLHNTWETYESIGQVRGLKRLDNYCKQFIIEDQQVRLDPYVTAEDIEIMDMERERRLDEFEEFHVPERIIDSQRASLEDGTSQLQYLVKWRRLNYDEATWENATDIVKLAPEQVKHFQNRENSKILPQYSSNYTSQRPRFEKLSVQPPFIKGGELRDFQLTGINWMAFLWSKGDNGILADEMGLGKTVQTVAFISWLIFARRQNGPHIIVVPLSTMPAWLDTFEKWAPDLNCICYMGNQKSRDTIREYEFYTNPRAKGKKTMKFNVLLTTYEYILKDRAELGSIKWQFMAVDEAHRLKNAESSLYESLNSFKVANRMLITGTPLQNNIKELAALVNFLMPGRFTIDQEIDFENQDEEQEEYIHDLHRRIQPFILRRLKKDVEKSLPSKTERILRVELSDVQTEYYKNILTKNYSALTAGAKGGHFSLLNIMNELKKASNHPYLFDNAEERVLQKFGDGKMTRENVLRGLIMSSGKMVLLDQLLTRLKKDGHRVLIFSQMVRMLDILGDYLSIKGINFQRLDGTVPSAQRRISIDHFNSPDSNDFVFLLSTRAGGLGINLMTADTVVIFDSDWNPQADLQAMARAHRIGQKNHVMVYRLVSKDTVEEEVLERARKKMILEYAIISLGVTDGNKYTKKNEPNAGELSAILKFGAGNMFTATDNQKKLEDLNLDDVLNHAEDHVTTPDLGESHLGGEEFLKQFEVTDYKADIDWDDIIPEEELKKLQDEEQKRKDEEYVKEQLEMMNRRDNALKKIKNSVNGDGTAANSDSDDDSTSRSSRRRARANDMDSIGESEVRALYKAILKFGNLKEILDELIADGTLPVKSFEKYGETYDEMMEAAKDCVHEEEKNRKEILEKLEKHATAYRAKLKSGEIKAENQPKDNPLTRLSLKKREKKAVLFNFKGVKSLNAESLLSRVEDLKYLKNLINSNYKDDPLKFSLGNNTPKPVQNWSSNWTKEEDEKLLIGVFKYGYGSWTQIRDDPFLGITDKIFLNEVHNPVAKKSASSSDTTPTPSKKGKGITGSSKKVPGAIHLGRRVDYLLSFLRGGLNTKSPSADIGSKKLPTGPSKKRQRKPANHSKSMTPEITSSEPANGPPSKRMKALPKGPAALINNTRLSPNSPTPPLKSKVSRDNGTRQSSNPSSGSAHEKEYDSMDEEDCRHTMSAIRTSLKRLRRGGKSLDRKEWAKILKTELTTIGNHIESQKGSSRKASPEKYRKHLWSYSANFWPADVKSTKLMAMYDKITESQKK

Chain of Protein translocase subunit SecA (Escherichia coli (strain K12)) (P10408 whole entry): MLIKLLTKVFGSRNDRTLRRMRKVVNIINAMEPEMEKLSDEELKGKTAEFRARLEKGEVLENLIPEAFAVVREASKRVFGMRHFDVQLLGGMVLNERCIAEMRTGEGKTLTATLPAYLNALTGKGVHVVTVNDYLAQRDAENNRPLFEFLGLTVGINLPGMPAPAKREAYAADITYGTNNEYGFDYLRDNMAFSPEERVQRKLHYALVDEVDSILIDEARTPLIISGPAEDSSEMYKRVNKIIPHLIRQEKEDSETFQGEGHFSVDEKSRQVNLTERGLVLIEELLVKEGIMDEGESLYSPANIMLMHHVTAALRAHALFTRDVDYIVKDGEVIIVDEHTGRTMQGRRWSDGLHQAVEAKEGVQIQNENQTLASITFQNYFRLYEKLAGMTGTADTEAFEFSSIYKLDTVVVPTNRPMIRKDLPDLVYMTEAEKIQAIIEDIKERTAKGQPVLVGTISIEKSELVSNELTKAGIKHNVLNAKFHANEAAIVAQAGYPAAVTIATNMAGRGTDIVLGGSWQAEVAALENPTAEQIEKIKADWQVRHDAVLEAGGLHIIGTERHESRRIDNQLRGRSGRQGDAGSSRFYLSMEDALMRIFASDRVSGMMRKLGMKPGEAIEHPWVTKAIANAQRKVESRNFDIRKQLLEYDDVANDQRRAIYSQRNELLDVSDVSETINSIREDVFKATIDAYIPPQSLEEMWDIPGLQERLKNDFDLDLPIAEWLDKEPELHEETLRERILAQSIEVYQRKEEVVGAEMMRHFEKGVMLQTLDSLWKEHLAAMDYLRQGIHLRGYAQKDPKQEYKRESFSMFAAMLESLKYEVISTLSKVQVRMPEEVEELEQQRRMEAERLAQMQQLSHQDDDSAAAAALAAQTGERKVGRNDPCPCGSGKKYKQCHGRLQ
Chain of Sialic acid-binding Ig-like lectin 9 (Homo sapiens) (Q9Y336 whole entry): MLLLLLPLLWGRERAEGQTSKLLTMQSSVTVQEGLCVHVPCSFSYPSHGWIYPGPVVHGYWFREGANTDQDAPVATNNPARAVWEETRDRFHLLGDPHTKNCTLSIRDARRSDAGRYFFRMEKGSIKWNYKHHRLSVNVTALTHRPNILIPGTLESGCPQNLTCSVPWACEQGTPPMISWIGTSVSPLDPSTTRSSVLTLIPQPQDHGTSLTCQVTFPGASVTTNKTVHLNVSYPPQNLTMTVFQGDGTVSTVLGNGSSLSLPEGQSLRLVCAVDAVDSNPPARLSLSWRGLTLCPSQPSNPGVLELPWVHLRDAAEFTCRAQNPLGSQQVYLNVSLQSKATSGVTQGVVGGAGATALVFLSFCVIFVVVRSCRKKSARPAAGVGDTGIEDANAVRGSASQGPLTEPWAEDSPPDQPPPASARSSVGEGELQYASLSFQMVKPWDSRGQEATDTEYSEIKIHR

As for `CCc1ncnc2c1CCN(Cc1ccc(OC)cc1)CC2`, the Percent Effect in [1] is -4.58%; in test [2] it was -6.49%; in test [3], -0.0854%; with Trypanosoma cruzi it was 2.82%; in test [4], -2.02%; in [5], -3.79%. The Percent Effect was -6.35% in the test listed under Homo sapiens, 1.58% in [6], -12.8% in test [7] and 0.0386% in test [8].
Take `CC(=O)N1C[C@@H](c2ccsc2)[C@@H]2CN(Cc3ccccc3)CC[C@@H]21`: the Percent Effect is -3.48% in [1]; 12% in test [2]; 0.781% in [3]; 1.77% in the test with Trypanosoma cruzi; 0.885% in test [4]; 12.2% in test [5]. Besides, the Percent Effect in the test listed under Homo sapiens is 12.3%; in [6], 10.6%; in test [7], 7.5%; in [8], -25.4%.
Turning to `CNc1ccc(CC2CCCN(C(=O)c3cncnc3C)C2)nn1` (stereo not given), the Percent Effect is 3.9% in test [1]; 12% in test [2]; -5.1% in test [3]; -6.31% in the test on Trypanosoma cruzi; 8.41% in [4]; 13% in test [5]. The Percent Effect was 4.65% in the test filed under Homo sapiens, 1.06% in test [6], 10% in test [7] and -22.6% in [8].
Take `Cn1cccc1-c1cc(C(=O)N2CCCC2c2cccnc2)[nH]n1` (stereo not given): the Percent Effect in test [1] was -6.61%; in test [2], 18.9%; in test [3], 15.5%; with Trypanosoma cruzi, 5.72%; in test [4], 5.94%; in [5], 16.6%. Moreover, the Percent Effect was 5.26% in the test listed under Homo sapiens, 4.79% in test [6], 17.1% in [7] and -2.92% in [8].
As to `Cc1nn(C)c(N(C)C)c1CNCCCN(C)S(C)(=O)=O`, the Percent Effect is -1.22% in test [1]; 12.8% in [2]; -8.74% in test [3]; -3.47% in the test on Trypanosoma cruzi; 5.33% in test [4]; 10.2% in test [5]. Also, the Percent Effect in the test filed under Homo sapiens is 4.19%; in test [6], 2.39%; in [7], 18.1%; in test [8] it was -3.07%.
As to `O=C(c1cc(C2CC2)[nH]n1)N1CCCC(n2cncn2)C1` (stereo not given), the Percent Effect in test [1] is -2.3%; in [2], 7.69%; in [3], -12.5%; in the test on Trypanosoma cruzi, 4.6%; in [4], 1.23%; in [5], 8.11%. For the same molecule, the Percent Effect in the test filed under Homo sapiens was -13.2%; in test [6], 2.39%; in [7], 10.8%; in test [8], -2.79%.
With `Cc1cc(N2CCC(NC(=O)C3CC3)CC2)nc(-c2ccncc2)n1`, the Percent Effect in [1] was -0.846%; in test [2] it was 23.4%; in test [3] it was 0.849%; in the test with Trypanosoma cruzi it was 2.98%; in [4], -1.43%; in test [5] it was 13%. Further, the Percent Effect in the test listed under Homo sapiens is 9.23%; in test [6], 12.8%; in test [7], 35.3%; in test [8], -0.543%.
Regarding `O=C(CSC1CCc2ccccc2NC1=O)NCCc1ccco1` (stereo not given), the Percent Effect in [1] is -1.93%; in [2], 18.9%; in test [3], 2.64%; with Trypanosoma cruzi it was 3.98%; in test [4], 11.5%; in [5] it was 18%. In addition, the Percent Effect is 16.5% in the test listed under Homo sapiens, 3.72% in test [6], 17.1% in test [7] and -0.493% in test [8].
Regarding `Clc1ccccc1-c1nc(CNC2CCc3ncnn3C2)cs1` (stereo not given), the Percent Effect in [1] is -0.994%; in [2] it was -12.8%; in test [3], -3.7%; in the test on Trypanosoma cruzi, 4.6%; in test [4] it was 0.41%; in [5], -0.427%. The Percent Effect in the test listed under Homo sapiens is -12%; in [6], 2.39%; in [7], 1.21%; in [8], 6.45%.
As for `CS(=O)(=O)NCC1CCCN(C(=O)COCC(F)(F)F)C1` (stereo not given), the Percent Effect in [1] was -0.972%; in [2], 15.4%; in test [3] it was 0.69%; in the test on Trypanosoma cruzi, 0.845%; in test [4], 2.87%; in test [5] it was 6.57%. The Percent Effect in the test listed under Homo sapiens is 9.12%; in test [6] it was 2.39%; in test [7], 22.9%; in [8], -7.07%.
`c1ccc(OC2CCCC2)c(CNC2CCc3ncnn3C2)c1` (stereo not given): the Percent Effect in test [1] was -3.8%; in test [2] it was 10.3%; in test [3] it was -13.9%; in the test with Trypanosoma cruzi it was 5.35%; in test [4] it was 2.87%; in test [5], 20.7%. Also, the Percent Effect was 3.46% in the test listed under Homo sapiens, 6.22% in test [6], 18.1% in [7] and -3.21% in [8].
Turning to `NC(=O)C1CCC(NC(=O)COc2ccc(Cl)c(Cl)c2)CC1` (stereo not given), the Percent Effect is -4.03% in [1]; 10.4% in [2]; 8.56% in test [3]; 6.16% in the test with Trypanosoma cruzi; -5.94% in test [4]; 9.12% in [5]. In addition, the Percent Effect in the test filed under Homo sapiens was 8.8%; in test [6] it was 5.88%; in test [7] it was 23.5%; in test [8], -8.52%.
